Test results published in publication PMC7862700, “An all-to-all approach to the identification of sequence-specific readers for epigenetic DNA modifications on cytosine”.

What was measured:
Assay in all cases: DAPPL (digital affinity profiling via proximity ligation, sequencing); 10 mM Tris-HCl pH 7.5, 50 mM NaCl, 1 mM DTT, 4% glycerol, room temperature, 30 min; GST-TFs on glutathione beads, 16-mer random dsDNA library, 0.1% formaldehyde crosslink after washing; high values mean tight binding
FEV = target: T1, FEV (Homo sapiens, UniProt Q99581 1-238); conditions: protein: recombinant; tags: N-terminal GST; dsDNA, one strand shown
T1 sequence: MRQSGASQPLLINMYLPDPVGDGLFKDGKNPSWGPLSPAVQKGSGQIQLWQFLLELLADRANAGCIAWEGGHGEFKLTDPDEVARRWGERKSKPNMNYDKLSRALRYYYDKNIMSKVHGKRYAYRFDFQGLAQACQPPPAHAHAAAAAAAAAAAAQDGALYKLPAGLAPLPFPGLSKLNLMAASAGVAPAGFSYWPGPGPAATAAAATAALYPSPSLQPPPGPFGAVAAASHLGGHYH
Outline: (§1)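 Pools of DNA-barcoded human transcription factors, expressed in yeast as GST fusions on glutathione beads and combined with a tag-only sample, were incubated with 200 nmole of a 16-mer random double-stranded DNA library. Incubation took 30 min at room temperature in Tris/NaCl/DTT/glycerol buffer and was followed by washing, 0.1% formaldehyde crosslinking, proximity ligation (BsaI/T4 ligase, 1 h, 37 °C), PCR amplification and sequencing on an Illumina NextSeq500. Binding signal is the ratio of a hexamer's read frequency for a factor to its frequency for the tag-only sample.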

ETV5 = ETV5 (Homo sapiens, UniProt P41161 1-510); conditions: protein: recombinant; tags: N-terminal GST; dsDNA, one strand shown
Outline: as §1

HSF1 = HSF1 (Homo sapiens, UniProt Q00613 1-529); conditions: protein: recombinant; tags: N-terminal GST; chain copies: 3; dsDNA, one strand shown
Outline: as §1

SPIC = target: T2, SPIC (Homo sapiens, UniProt Q8N5J4 1-248); conditions: protein: recombinant; tags: N-terminal GST; dsDNA, one strand shown
T2 sequence: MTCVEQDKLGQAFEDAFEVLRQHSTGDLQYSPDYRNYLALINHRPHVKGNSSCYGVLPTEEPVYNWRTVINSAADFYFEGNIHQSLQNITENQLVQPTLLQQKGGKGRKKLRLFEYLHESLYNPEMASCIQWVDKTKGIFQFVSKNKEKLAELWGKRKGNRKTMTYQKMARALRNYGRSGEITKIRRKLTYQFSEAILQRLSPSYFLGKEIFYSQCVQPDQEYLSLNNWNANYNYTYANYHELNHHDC
Outline: as §1

ELF4 = ELF4 (Homo sapiens, UniProt Q99607 1-663); conditions: protein: recombinant; tags: N-terminal GST; dsDNA, one strand shown
Outline: as §1

ELK4 = target: T3, ELK4 (Homo sapiens, UniProt P28324-2 1-405); conditions: protein: recombinant; tags: N-terminal GST; dsDNA, one strand shown
T3 sequence: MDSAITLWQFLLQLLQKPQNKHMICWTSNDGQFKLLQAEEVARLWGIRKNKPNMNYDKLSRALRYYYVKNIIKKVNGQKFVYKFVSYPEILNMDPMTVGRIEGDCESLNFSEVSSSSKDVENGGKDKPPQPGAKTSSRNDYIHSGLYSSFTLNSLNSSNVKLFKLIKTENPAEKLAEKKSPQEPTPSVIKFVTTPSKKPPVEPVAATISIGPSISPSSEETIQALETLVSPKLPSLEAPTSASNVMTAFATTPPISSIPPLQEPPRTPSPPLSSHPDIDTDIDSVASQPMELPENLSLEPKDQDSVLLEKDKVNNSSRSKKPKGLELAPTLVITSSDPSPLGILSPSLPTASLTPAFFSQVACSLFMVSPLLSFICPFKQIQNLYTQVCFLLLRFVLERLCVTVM
Outline: as §1

ETV2 = target: T4, ETV2 (Homo sapiens, UniProt O00321 1-342); conditions: protein: recombinant; tags: N-terminal GST; dsDNA, one strand shown
T4 sequence: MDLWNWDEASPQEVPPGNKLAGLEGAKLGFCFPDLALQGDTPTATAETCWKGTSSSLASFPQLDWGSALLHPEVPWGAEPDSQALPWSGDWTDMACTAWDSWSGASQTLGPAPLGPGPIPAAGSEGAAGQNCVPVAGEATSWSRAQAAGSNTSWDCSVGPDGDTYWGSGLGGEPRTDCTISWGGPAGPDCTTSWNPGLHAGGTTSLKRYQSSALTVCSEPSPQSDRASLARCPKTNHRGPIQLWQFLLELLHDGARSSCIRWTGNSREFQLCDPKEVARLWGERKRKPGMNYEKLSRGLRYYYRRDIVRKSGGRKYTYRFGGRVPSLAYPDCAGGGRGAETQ
Outline: as §1

ELF3 = target: T5, ELF3 (Homo sapiens, UniProt P78545 1-371); conditions: protein: recombinant; tags: N-terminal GST; dsDNA, one strand shown
T5 sequence: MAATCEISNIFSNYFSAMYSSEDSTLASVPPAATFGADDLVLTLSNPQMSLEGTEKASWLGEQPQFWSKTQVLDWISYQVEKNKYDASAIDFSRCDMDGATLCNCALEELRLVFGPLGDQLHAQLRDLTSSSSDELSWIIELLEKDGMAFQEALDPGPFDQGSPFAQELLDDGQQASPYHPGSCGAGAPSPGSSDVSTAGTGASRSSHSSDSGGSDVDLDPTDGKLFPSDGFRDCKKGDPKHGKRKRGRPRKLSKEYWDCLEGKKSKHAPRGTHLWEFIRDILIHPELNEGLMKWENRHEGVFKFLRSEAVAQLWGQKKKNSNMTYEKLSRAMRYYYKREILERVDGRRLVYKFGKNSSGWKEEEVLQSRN
Outline: as §1

CRX = CRX (Homo sapiens, UniProt O43186 1-299); conditions: protein: recombinant; tags: N-terminal GST; dsDNA, one strand shown
Outline: as §1

ETV1 = ETV1 (Homo sapiens, UniProt P50549 1-477); conditions: protein: recombinant; tags: N-terminal GST; dsDNA, one strand shown
Outline: as §1

ERF = target: T6, ERF (Homo sapiens, UniProt P50548 1-548); conditions: protein: recombinant; tags: N-terminal GST; dsDNA, one strand shown
T6 sequence: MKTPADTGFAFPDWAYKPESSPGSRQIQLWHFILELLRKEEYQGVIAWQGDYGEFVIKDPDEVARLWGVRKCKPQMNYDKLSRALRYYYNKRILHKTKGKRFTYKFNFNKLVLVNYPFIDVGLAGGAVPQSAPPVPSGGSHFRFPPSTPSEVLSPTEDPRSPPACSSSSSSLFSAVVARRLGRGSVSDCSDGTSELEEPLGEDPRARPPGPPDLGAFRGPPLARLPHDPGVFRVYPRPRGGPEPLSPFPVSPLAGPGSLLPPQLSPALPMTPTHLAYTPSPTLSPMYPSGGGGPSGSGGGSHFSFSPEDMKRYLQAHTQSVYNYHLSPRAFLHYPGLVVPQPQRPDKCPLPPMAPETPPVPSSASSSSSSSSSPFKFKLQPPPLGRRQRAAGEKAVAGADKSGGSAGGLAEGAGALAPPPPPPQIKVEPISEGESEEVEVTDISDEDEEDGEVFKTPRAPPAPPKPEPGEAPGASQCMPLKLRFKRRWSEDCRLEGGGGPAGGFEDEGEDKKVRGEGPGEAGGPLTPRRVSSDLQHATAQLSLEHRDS
Outline: as §1

ETV3L = target: T7, ETV3L (Homo sapiens, UniProt Q6ZN32 1-361); conditions: protein: recombinant; tags: N-terminal GST; dsDNA, one strand shown
T7 sequence: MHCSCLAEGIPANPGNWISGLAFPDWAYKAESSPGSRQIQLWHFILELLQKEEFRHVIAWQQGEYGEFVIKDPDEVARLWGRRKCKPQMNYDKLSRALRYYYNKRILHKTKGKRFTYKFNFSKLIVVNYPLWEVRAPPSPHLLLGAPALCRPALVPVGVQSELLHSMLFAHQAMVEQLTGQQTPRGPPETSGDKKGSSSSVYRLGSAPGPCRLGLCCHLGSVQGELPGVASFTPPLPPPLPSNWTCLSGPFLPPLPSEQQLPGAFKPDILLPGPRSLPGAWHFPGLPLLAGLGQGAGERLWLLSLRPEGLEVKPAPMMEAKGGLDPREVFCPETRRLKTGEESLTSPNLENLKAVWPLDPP
Outline: as §1

ETS2 = target: T8, ETS2 (Homo sapiens, UniProt P15036 1-469); conditions: protein: recombinant; tags: N-terminal GST; dsDNA, one strand shown
T8 sequence: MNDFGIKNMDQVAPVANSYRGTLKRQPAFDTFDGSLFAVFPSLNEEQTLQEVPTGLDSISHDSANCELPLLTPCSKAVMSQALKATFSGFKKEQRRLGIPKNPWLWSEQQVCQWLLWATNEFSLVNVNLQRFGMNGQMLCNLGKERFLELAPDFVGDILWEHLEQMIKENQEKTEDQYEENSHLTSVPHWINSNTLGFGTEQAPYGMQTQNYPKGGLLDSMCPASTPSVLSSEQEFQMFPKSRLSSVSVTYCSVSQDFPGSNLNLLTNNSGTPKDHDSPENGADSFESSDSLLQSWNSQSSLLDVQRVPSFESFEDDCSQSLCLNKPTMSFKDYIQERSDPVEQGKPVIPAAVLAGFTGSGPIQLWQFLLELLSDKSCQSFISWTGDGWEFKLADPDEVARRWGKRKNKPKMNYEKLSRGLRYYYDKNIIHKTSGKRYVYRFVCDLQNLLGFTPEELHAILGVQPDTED
Outline: as §1

SPDEF = target: T9, SPDEF (Homo sapiens, UniProt O95238 1-335); conditions: protein: recombinant; tags: N-terminal GST; dsDNA, one strand shown
T9 sequence: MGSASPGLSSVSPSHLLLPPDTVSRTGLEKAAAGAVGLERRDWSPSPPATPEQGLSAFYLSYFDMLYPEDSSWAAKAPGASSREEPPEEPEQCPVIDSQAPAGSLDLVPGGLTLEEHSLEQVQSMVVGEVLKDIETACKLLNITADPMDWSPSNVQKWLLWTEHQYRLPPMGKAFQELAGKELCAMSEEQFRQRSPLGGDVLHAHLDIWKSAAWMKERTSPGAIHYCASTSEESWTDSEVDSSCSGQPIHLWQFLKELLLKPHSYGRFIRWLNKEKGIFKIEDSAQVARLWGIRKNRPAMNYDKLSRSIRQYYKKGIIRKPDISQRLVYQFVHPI
Outline: as §1

ETV7 = target: T10, ETV7 (Homo sapiens, UniProt Q9Y603 1-341); conditions: protein: recombinant; tags: N-terminal GST; dsDNA, one strand shown
T10 sequence: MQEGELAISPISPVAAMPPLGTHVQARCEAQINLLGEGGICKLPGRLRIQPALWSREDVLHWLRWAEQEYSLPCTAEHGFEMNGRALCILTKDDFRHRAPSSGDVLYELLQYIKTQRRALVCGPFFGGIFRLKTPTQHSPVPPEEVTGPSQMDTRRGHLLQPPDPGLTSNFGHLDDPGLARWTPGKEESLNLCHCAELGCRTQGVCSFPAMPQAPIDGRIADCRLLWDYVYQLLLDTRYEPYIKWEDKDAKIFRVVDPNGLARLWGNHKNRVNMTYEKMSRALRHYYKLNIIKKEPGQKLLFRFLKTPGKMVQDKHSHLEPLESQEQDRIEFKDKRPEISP
Outline: as §1

ELF5 = target: T11, ELF5 (Homo sapiens, UniProt Q9UKW6-2 1-255); conditions: protein: recombinant; tags: N-terminal GST; dsDNA, one strand shown
T11 sequence: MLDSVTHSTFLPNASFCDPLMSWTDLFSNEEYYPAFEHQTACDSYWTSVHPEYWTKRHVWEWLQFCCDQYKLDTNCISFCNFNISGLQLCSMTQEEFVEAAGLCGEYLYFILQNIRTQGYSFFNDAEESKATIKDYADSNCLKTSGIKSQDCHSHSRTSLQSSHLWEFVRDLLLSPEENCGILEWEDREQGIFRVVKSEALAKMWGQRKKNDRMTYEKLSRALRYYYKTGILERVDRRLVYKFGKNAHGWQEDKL
Outline: as §1

ETV3 = target: T12, ETV3 (Homo sapiens, UniProt P41162-2 1-143); conditions: protein: recombinant; tags: N-terminal GST; dsDNA, one strand shown
T12 sequence: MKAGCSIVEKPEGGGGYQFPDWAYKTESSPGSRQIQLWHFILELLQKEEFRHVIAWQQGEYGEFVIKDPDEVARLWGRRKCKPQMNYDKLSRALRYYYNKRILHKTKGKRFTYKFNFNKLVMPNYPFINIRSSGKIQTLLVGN
Outline: as §1

ETV6 = ETV6 (Homo sapiens, UniProt P41212 1-452); conditions: protein: recombinant; tags: N-terminal GST; dsDNA, one strand shown
Outline: as §1

Sequence of CRX (O43186 whole entry): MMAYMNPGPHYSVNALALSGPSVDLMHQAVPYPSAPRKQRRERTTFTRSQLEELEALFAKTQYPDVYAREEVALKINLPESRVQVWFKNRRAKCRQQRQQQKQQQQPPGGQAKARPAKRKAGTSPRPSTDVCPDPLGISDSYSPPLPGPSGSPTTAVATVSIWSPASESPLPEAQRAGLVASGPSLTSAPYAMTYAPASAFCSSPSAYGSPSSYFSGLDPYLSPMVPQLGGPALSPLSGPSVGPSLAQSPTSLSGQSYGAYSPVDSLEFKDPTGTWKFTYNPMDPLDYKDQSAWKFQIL
Sequence of ETV6 (P41212 whole entry): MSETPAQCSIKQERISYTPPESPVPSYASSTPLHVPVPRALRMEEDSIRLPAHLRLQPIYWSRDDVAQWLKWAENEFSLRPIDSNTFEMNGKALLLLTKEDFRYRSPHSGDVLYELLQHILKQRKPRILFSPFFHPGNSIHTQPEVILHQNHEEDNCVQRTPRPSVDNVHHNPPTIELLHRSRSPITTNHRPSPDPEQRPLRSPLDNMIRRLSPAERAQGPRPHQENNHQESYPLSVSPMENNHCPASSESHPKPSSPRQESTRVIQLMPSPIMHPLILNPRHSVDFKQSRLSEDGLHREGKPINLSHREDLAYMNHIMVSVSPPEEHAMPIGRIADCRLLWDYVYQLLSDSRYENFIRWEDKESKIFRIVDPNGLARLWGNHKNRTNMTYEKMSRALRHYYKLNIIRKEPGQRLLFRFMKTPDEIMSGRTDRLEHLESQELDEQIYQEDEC
Sequence of HSF1 (Q00613 whole entry): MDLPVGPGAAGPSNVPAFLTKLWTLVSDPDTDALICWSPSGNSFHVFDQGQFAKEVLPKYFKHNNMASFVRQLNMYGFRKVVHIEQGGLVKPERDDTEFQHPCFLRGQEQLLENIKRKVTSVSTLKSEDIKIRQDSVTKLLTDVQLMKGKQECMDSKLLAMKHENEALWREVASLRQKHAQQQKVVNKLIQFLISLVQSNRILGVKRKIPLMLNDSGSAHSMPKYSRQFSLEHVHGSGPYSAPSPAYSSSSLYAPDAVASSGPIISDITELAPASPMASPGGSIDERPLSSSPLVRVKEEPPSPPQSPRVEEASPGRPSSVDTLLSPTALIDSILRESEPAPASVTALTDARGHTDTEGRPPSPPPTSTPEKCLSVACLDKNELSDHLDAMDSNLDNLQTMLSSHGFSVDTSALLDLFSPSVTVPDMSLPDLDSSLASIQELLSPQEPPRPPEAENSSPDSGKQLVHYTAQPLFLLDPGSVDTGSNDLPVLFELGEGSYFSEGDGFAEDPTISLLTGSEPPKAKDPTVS
Sequence of ETV5 (P41161 whole entry): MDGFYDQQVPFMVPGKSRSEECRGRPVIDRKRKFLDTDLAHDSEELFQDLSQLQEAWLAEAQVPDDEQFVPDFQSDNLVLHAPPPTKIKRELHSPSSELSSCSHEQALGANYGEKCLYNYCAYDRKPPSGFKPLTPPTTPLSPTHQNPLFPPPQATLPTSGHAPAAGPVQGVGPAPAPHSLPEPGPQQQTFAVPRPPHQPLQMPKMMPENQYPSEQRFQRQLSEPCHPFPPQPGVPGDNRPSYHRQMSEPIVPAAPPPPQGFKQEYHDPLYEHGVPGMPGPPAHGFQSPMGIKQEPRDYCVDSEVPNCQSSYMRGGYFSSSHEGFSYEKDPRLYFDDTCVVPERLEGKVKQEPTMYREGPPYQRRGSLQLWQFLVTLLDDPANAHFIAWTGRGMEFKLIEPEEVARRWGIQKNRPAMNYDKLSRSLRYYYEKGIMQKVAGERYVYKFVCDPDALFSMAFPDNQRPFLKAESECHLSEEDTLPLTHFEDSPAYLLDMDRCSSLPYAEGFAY
Sequence of ETV1 (P50549 whole entry): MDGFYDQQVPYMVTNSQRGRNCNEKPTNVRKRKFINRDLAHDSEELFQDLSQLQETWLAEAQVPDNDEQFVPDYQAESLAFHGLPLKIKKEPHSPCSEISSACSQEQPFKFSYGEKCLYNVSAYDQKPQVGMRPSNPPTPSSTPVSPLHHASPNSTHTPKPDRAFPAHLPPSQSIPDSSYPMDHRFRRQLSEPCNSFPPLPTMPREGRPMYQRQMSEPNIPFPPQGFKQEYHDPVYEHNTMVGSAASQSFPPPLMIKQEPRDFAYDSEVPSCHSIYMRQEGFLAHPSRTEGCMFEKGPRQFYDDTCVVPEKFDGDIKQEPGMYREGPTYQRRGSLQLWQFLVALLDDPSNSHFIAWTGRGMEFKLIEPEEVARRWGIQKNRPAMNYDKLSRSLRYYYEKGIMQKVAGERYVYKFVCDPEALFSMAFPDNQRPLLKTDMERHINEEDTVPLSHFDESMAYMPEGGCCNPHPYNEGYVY
Sequence of ELF4 (Q99607 whole entry): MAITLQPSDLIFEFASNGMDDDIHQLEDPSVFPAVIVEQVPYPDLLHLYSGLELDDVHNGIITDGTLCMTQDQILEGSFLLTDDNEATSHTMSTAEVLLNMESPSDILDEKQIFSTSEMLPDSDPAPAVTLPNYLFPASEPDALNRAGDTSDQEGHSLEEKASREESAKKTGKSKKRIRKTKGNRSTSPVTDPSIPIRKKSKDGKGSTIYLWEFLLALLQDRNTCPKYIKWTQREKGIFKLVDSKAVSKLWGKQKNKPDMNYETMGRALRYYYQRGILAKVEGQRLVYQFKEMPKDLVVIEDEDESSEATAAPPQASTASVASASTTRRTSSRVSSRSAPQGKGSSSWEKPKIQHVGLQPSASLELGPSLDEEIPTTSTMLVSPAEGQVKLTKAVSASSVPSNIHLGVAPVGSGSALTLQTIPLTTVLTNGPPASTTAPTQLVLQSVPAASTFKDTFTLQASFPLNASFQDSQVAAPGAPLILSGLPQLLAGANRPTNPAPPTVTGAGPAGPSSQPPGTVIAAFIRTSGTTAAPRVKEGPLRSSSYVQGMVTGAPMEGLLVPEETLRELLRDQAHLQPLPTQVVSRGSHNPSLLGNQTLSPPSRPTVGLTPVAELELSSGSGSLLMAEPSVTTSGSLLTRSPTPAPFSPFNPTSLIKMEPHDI

TTCACC
binding signal (FEV): 1.39 fold enrichment (6-mer frequency, TF over GST control) | binding signal (ETV5): 1.33 fold enrichment (6-mer frequency, TF over GST control) | binding signal (HSF1): 1.14 fold enrichment (6-mer frequency, TF over GST control) | binding signal (SPIC): 1.34 fold enrichment (6-mer frequency, TF over GST control) | binding signal (ELF4): 1.44 fold enrichment (6-mer frequency, TF over GST control) | binding signal (ELK4): 1.36 fold enrichment (6-mer frequency, TF over GST control) | binding signal (ETV2): 1.36 fold enrichment (6-mer frequency, TF over GST control) | binding signal (ELF3): 1.57 fold enrichment (6-mer frequency, TF over GST control) | binding signal (CRX): 1.17 fold enrichment (6-mer frequency, TF over GST control) | binding signal (ETV1): 1.4 fold enrichment (6-mer frequency, TF over GST control) | binding signal (ERF): 1.41 fold enrichment (6-mer frequency, TF over GST control) | binding signal (ETV3L): 1.32 fold enrichment (6-mer frequency, TF over GST control) | binding signal (ETS2): 1.35 fold enrichment (6-mer frequency, TF over GST control) | binding signal (SPDEF): 1.32 fold enrichment (6-mer frequency, TF over GST control) | binding signal (ETV7): 1.3 fold enrichment (6-mer frequency, TF over GST control) | binding signal (ELF5): 1.32 fold enrichment (6-mer frequency, TF over GST control) | binding signal (ETV3): 1.48 fold enrichment (6-mer frequency, TF over GST control) | binding signal (ETV6): 1.35 fold enrichment (6-mer frequency, TF over GST control)
